Consider three compounds from publication PMC11062922 (Nature Chemical Biology, 2023).

Read-outs that look alike come from different tables or passages of the source.

Parameters in all cases: species or system human, MV4-11 + K-562 + COLO205 + SK-N-BE2 + OVCAR-8
Assay [1] deals with AKT1. Conditions: read-out: apparent Kd, n = 1.
The subject of assay [2] is AKT2. The following applies: read-out: apparent Kd; compound concentrations:100 nM and 1000 nM (sheet 'Samples'); n = 1.
Assay [3] deals with HCK. Conditions: read-out: apparent Kd; compound concentrations:100 nM and 1000 nM (sheet 'Samples'); n = 1.
Assay [4] deals with MAP2K2. The following applies: read-out: apparent Kd, n = 1.
The test system of assay [5] is NQO1. The following applies: read-out: apparent Kd, n = 1.
Assay [6] has as its system RET. The following applies: read-out: apparent Kd; compound concentrations:100 nM and 1000 nM (sheet 'Samples'); n = 1.
Assay [7] deals with TP53RK. The following applies: read-out: apparent Kd; compound concentrations:100 nM and 1000 nM (sheet 'Samples'); n = 1.
Assay [8] has as its system YES1. Conditions: read-out: apparent Kd; compound concentrations:100 nM and 1000 nM (sheet 'Samples'); n = 1.
In assay [9] the test system is ADRBK1. The following applies: read-out: apparent Kd; compound concentrations: 100 nM and 1000 nM (sheet 'Samples'), CATDS: 7.1088636568514996E-2; n = 1.
The subject of assay [10] is FLT3. Conditions: read-out: apparent Kd; compound concentrations: 100 nM and 1000 nM (sheet 'Samples'), CATDS: 0.11498835622255001; n = 1.
Assay [11] relates to FRK. The following applies: read-out: apparent Kd; compound concentrations: 100 nM and 1000 nM (sheet 'Samples'), CATDS: 9.2307505689948E-2; n = 1.
Assay [12] has as its system MAP2K5. The following applies: read-out: apparent Kd; compound concentrations: 100 nM and 1000 nM (sheet 'Samples'), CATDS: 0.380124521697633; n = 1.
For assay [13], the system named is PDGFRB. The following applies: read-out: apparent Kd; compound concentrations: 100 nM and 1000 nM (sheet 'Samples'), CATDS: 7.8407173450410803E-2; n = 1.
Assay [14] deals with PRKCZ. Conditions: read-out: apparent Kd; compound concentrations: 100 nM and 1000 nM (sheet 'Samples'), CATDS: 7.7148514104913996E-2; n = 1.
In assay [15] the test system is PTK6. The following applies: read-out: apparent Kd; compound concentrations: 100 nM and 1000 nM (sheet 'Samples'), CATDS: 7.5013295148623801E-2; n = 1.
In assay [16] the test system is RIPK2. Conditions: read-out: apparent Kd; compound concentrations: 100 nM and 1000 nM (sheet 'Samples'), CATDS: 9.6327273582125797E-2; n = 1.
In assay [17] the test system is RIPK3. The following applies: read-out: apparent Kd; compound concentrations: 100 nM and 1000 nM (sheet 'Samples'), CATDS: 0.614198823590974; n = 1.
Assay [18] concerns ZAK. The following applies: read-out: apparent Kd; compound concentrations: 100 nM and 1000 nM (sheet 'Samples'), CATDS: 7.8640349215909094E-2; n = 1.
For assay [19], the system named is CDC42. The following applies: read-out: apparent Kd; compound concentrations: 100 nM and 1000 nM (sheet 'Samples'), CATDS: 5.0343094610780299E-2; n = 1.
The test system of assay [20] is DYNC1LI1. Conditions: read-out: apparent Kd; compound concentrations: 100 nM and 1000 nM (sheet 'Samples'), CATDS: 4.8109196484876701E-2; n = 1.
Assay [21] relates to ERBB3. The following applies: read-out: apparent Kd; compound concentrations: 100 nM and 1000 nM (sheet 'Samples'), CATDS: 4.7313636214179999E-2; n = 1.
Assay [22] relates to GARS. The following applies: read-out: apparent Kd; compound concentrations: 100 nM and 1000 nM (sheet 'Samples'), CATDS: 4.5585082575177599E-2; n = 1.
Assay [23] concerns GSK3A. The following applies: read-out: apparent Kd; compound concentrations: 100 nM and 1000 nM (sheet 'Samples'), CATDS: 8.5551067641828404E-2; n = 1.
The subject of assay [24] is GSK3B. Conditions: read-out: apparent Kd; compound concentrations: 100 nM and 1000 nM (sheet 'Samples'), CATDS: 0.10546569208605799; n = 1.
Assay [25] concerns HSP90B1. The following applies: read-out: apparent Kd; compound concentrations: 100 nM and 1000 nM (sheet 'Samples'), CATDS: 4.7547071429497198E-2; n = 1.
Assay [26] concerns MAP2K1. The following applies: read-out: apparent Kd; compound concentrations: 100 nM and 1000 nM (sheet 'Samples'), CATDS: 4.25622085031407E-2; n = 1.
For assay [27], the system named is MDN1. Conditions: read-out: apparent Kd; compound concentrations: 100 nM and 1000 nM (sheet 'Samples'), CATDS: 4.19866133995229E-2; n = 1.
In assay [28] the test system is MYLK3. Conditions: read-out: apparent Kd; compound concentrations: 100 nM and 1000 nM (sheet 'Samples'), CATDS: 4.95763825338097E-2; n = 1.
For assay [29], the system named is NNT. Conditions: read-out: apparent Kd; compound concentrations: 100 nM and 1000 nM (sheet 'Samples'), CATDS: 4.95392498935424E-2; n = 1.
For assay [30], the system named is OPA1. The following applies: read-out: apparent Kd; compound concentrations: 100 nM and 1000 nM (sheet 'Samples'), CATDS: 4.33362445952395E-2; n = 1.
In assay [31] the test system is PGK1. Conditions: read-out: apparent Kd; compound concentrations: 100 nM and 1000 nM (sheet 'Samples'), CATDS: 0.623413247361988; n = 1.
The subject of assay [32] is PRKCA. Conditions: read-out: apparent Kd; compound concentrations: 100 nM and 1000 nM (sheet 'Samples'), CATDS: 4.05038047397221E-2; n = 1.
Assay [33] relates to PRKCD. Conditions: read-out: apparent Kd; compound concentrations: 100 nM and 1000 nM (sheet 'Samples'), CATDS: 3.9953874898385103E-2; n = 1.
The subject of assay [34] is TNIK. The following applies: read-out: apparent Kd; compound concentrations: 100 nM and 1000 nM (sheet 'Samples'), CATDS: 4.3236885400500899E-2; n = 1.
The subject of assay [35] is VDAC3. The following applies: read-out: apparent Kd; compound concentrations: 100 nM and 1000 nM (sheet 'Samples'), CATDS: 4.2633905781269299E-2; n = 1.
The mark [36] stands for this setting: compound concentrations:100 nM and 1000 nM (sheet 'Samples').

Take `C=CC(=O)Nc1cc(-c2nn(C3CCC(N4CCN(C(C)=O)CC4)CC3)c3ncnc(N)c23)ccc1Oc1ccccc1` (centres unmarked) [TX-85-1]: the potency estimated from few doses in [1] (setting [36]) is 2280 nM; in assay [2] it was 2250 nM; in [3] it was 799 nM; in assay [4] (setting [36]) it was 1550 nM; in assay [5] (setting [36]), 1480 nM; in assay [6], 712 nM. For the same compound, the potency estimated from few doses in assay [7] is 1620 nM; in assay [8], 918 nM.
In the case of `CNC(=O)c1ccc2c(c1)ncn2-c1ccc(CC(=O)OC(C)(C)C)cc1` [GSK840], the potency estimated from few doses in assay [9] is 2020 nM; in [10] it was 469 nM; in assay [11], 857 nM; in assay [12] it was 12.1 nM; in assay [13], 1420 nM; in assay [14] it was 1500 nM. Further, the potency estimated from few doses is 1650 nM in [15], 759 nM in assay [16], 4.67 nM in assay [17] and 1400 nM in [18].
Consider `Cn1cc(C2=C(c3cn(C)c4c(N)cccc34)C(=O)NC2=O)c2ccccc21` [RO0317482-000], for which the potency estimated from few doses in [1] (compound concentrations: 100 nM and 1000 nM (sheet 'Samples'), CATDS: 4.4101078523111903E-2) was 1790 nM; in assay [19], 1310 nM; in assay [20] it was 1450 nM; in [21] it was 1510 nM; in [22], 1650 nM; in assay [23], 484 nM. The potency estimated from few doses in assay [24] was 343 nM; in [25] it was 1490 nM; in assay [26] it was 1960 nM; in [4] (compound concentrations: 100 nM and 1000 nM (sheet 'Samples'), CATDS: 4.6529537247477E-2), 1570 nM; in [27], 2030 nM; in assay [28], 1360 nM. The potency estimated from few doses in assay [29] was 1360 nM; in assay [5] (compound concentrations: 100 nM and 1000 nM (sheet 'Samples'), CATDS: 4.7041069195994198E-2), 1530 nM; in [30], 1870 nM; in assay [31], 20.4 nM; in assay [32], 2240 nM; in assay [33] it was 2330 nM. Also, the potency estimated from few doses was 1880 nM in [34] and 1950 nM in assay [35].
